# Results filed as inconclusive are left out. A call without a number means that no potency is given here. Calls of active or inactive are those of the source. Calls follow the shape of the dose curve; as a rule, active = well fitted curve in the direction sought with a large enough effect; inconclusive = small, poorly fitted or top-dose-only effect, or another doubt; inactive = no such curve, though single readings can be large; an effect the other way counts as inactive or inconclusive.
# Key:
# [1] = MultiTox-Fluor Cytotoxicity Assay - LYMP1-001 - Dead Cells (AID 946)
# Method in brief: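 LYMP1-001 lymphoblastoid cells (2500/well) treated 16 h at 37 C. Dead-cell protease cleavage of bis-AAF-R110 read at Ex/Em 485/520. Normalized to DMSO and 15 uM tetraoctylammonium bromide; AC50 from Hill fits.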
# [2] = MultiTox-Fluor Cytotoxicity Assay - LYMP1-001 - Live Cells (AID 947)
# [3] = Cell Viability - LYMP1-002 - Assay at 16 hr (AID 948)
# Method in brief: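 In this qHTS, lymphoblastoid LYMP1-002 cells (human) receive compounds for 16 hr at 37 C. Viability is taken from CellTiter-Glo ATP luminescence, and AC50 derives from standard Hill fits.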
# [4] = MultiTox-Fluor Cytotoxicity Assay - LYMP1-002 - Live Cells (AID 955)
# Method in brief: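 Read-out is live-cell protease activity (cell-permeant GF-AFC substrate, fluorescence Ex/Em=405/510), where a decrease indicates acute toxicity. Human lymphoblastoid cells were treated 16 hours at 37 C in a concentration series, and AC50 values came from standard Hill modelling.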
# [5] = MultiTox-Fluor Cytotoxicity Assay - LYMP1-002 - Dead Cells (AID 960); also: nearly all actives have a fitted effect of over 60% in size
# Method in brief: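 LYMP1-002 cells 2500/well; 5 hr 37 C pre-incubation; compound 16 hr 37 C; MultiTox-Fluor reagent 60 min RT; dead-cell fluor Ex/Em 485/520. Norm. to DMSO (0%) vs 15 uM tetraoctylammonium bromide (100%); Hill AC50.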
# [6] = MultiTox-Fluor Cytotoxicity Assay - LYMP1-003 - Live Cells (AID 962);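 also: cytotoxic hits lower the live-cell protease signal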
# Method in brief: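 qHTS, 1536-well; 2500 cells/well LYMP1-003; 5 hr 37 C settle; cpd 16 hr 37 C; MultiTox-Fluor reagent 60 min RT; live-cell protease fluor. 405/510; Hill-fit AC50; tetraoctylammonium bromide pos. ctrl.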
# [7] = Cell Viability - LYMP1-003 - Assay at 24 hr (AID 963)
# Method in brief: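 Cells seeded at 2500/well, 5 hr at 37 C; compounds added; 24 hr at 37 C; CellTiter-Glo added, 30 min room temperature; luminescence read. Decrease in ATP taken as cytotoxicity, AC50 from Hill modelling.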
# [8] = Cell Viability - LYMP1-003 - Assay at 40 hr (AID 964); also: series mostly up to about 92 µM; nearly all actives have a fitted effect of over 60% in size
# Method in brief: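 Cells were seeded at 2500 per well and incubated 5 hr at 37 C. Compounds were added across a concentration series and left 40 hr at 37 C. CellTiter-Glo was added for 30 min at room temperature before luminescence reading.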
# [9] = Cell Viability - LYMP2-003 (AID 965);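 also: cells exposed to compounds for 24 h before reading; nearly all actives have a fitted effect of over 50% in size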
# Method in brief: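 qHTS, human lymphoblastoid line, 2500 cells/well, complete medium. 24 h drug, 37 C. ATP-based luminescent readout; Hill-fit AC50.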
# [10] = Cell Viability - LYMP2-004 (AID 966); also: nearly all actives have a fitted effect of over 65% in size
# Method in brief: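 Cells seeded 2500/well, rested 5 hr at 37 C, dosed across a concentration series, incubated 24 hr at 37 C, then CellTiter-Glo added for 30 min at room temperature and luminescence read. Hill fitting gave AC50.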
# [11] = Cell Viability - LYMP2-005 (AID 967); also: series mostly up to about 92 µM
# Method in brief: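 Luciferase-based ATP quantitation served as the viability measure in human lymphoblastoid LYMP2-005 cells exposed to test compounds for 24 h at 37 C in complete culture medium. Potency (AC50) was obtained by fitting concentration-response curves with the Hill equation.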
# [12] = Cell Viability - LYMP2-009 (AID 968); also: nearly all actives have a fitted effect of over 55% in size; also: potency is read from the fitted curve at half-maximal effect
# [13] = Cell Viability - LYMP2-011 (AID 969); also: nearly all actives have a fitted effect of over 60% in size; also: potency is read from the fitted curve at half-maximal effect
# Method in brief: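 2500 cells/well, 5 hr 37 C; compound added, 24 hr 37 C; CellTiter-Glo 30 min RT; luminescence. qHTS concentration-response, Hill-equation AC50. Tetraoctylammonium bromide positive control.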
# [14] = Cell Viability - LYMP2-013 (AID 970); also: nearly all actives have a fitted effect of over 55% in size; also: potency is read from the fitted curve at half-maximal effect
# Method in brief: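 qHTS; 2500 lymphoblastoid cells/well; 5 hr 37 C settle; cpd 24 hr 37 C; CellTiter-Glo, 30 min RT; luminescence. AC50 = Hill fit.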
# [15] = Cell Viability - LYMP2-015 (AID 971); also: nearly all actives have a fitted effect of over 55% in size; also: potency is read from the fitted curve at half-maximal effect
# Method in brief: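 Luminescent ATP read-out (CellTiter-Glo) served as the viability measure after lymphoblastoid cells were exposed to compounds for 24 hours at 37 C. Concentration-response data were fitted with the Hill equation to give AC50.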
# [16] = Cell Viability - LYMP2-017 (AID 972); also: nearly all actives have a fitted effect of over 55% in size; also: potency is read from the fitted curve at half-maximal effect
# Method in brief: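 2500 cells/well, 5 h 37 C; cpd 24 h 37 C in complete medium; CellTiter-Glo, 30 min RT; luminescence (ATP). AC50 via Hill fit, qHTS.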
# [17] = Cell Viability - LYMP2-019 (AID 973); also: nearly all actives have a fitted effect of over 55% in size
# Method in brief: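 Luminescent ATP read-out (CellTiter-Glo, 30 min room temperature) served as the viability measure after 24 hr treatment of lymphoblastoid cells at 37 C. Concentration-response data were fitted to the Hill equation for AC50.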
# [18] = Cell Viability - LYMP2-021 (AID 974); also: potency is read from the fitted curve at half-maximal effect
# Method in brief: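 Plate 2500 lymphoblastoid cells per well and incubate 5 hr at 37 C. Add compounds over a concentration range and incubate 24 hr at 37 C. Add CellTiter-Glo, wait 30 min at room temperature, read luminescence.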
# [19] = Cell Viability - LYMP2-023 (AID 975); also: nearly all actives have a fitted effect of over 55% in size; also: potency is read from the fitted curve at half-maximal effect
# Method in brief: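 2500 cells/well, 5 hr 37 C; cpd 24 hr 37 C; CellTiter-Glo, 30 min RT; luminescence. qHTS conc-response, Hill fit -> AC50. Pos ctrl tetraoctylammonium bromide.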
# [20] = MultiTox-Fluor Cytotoxicity Assay - LYMP1-003 - Dead Cells (AID 961); also: nearly all actives have a fitted effect of over 70% in size
# Method in brief: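 LYMP1-003 human lymphoblastoid cells (2500/well) exposed to compound 16 h at 37 C in complete medium; dead-cell protease read with bis-AAF-R110 fluorescence (Ex/Em 485/520) after 60 min at room temperature. Normalized to DMSO and 15 uM tetraoctylammonium bromide; AC50 from Hill fit.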
SMILES,outcome [1],outcome [2],outcome [3],outcome [4],outcome [5],Potency [6],Potency [7],Potency [8],Potency [9],Potency [10],outcome [11],Potency [12],Potency [13],Potency [14],Potency [15],Potency [16],Potency [17],Potency [18],Potency [19],Potency [20]
CCOc1ccc(NC(C)=O)cc1N,inactive,inactive,inactive,inactive,inactive,inactive,inactive,inactive,inactive,inactive,inactive,inactive,inactive,inactive,inactive,inactive,inactive,inactive,inactive,
Cc1ccccc1Br,inactive,inactive,inactive,inactive,,inactive,inactive,inactive,inactive,inactive,inactive,inactive,inactive,inactive,inactive,inactive,inactive,inactive,inactive,inactive
C(=C/c1ccccc1)/c1ccccc1,inactive,inactive,inactive,inactive,inactive,,inactive,inactive,,inactive,inactive,inactive,inactive,inactive,inactive,inactive,inactive,inactive,inactive,
CC(=O)c1cccc([N+](=O)[O-])c1,inactive,inactive,,inactive,inactive,inactive,inactive,inactive,inactive,inactive,inactive,inactive,inactive,inactive,inactive,inactive,inactive,inactive,inactive,inactive
Cc1ccc(N(C)C)cc1,inactive,inactive,inactive,,inactive,inactive,inactive,inactive,inactive,inactive,inactive,,inactive,inactive,,inactive,inactive,inactive,inactive,inactive
Nc1nc(-c2ccccc2)cs1,inactive,inactive,inactive,,,inactive,inactive,inactive,inactive,inactive,inactive,inactive,inactive,inactive,inactive,inactive,,inactive,inactive,
CC(C)(c1cc(Br)c(OCC(Br)CBr)c(Br)c1)c1cc(Br)c(OCC(Br)CBr)c(Br)c1 (configuration not stated),inactive,inactive,inactive,,inactive,inactive,inactive,inactive,inactive,inactive,inactive,inactive,inactive,inactive,inactive,inactive,,inactive,inactive,inactive
CC(CCl)OC(C)CCl (configuration not stated),inactive,inactive,inactive,,inactive,inactive,inactive,inactive,inactive,,inactive,,inactive,inactive,inactive,inactive,inactive,inactive,inactive,inactive
CCCCC/C=C/C=C/C=O,inactive,inactive,inactive,inactive,,inactive,inactive,inactive,,,,39.8 µM (active),39.8 µM (active),50.1 µM (active),31.6 µM (active),31.6 µM (active),,39.8 µM (active),50.1 µM (active),inactive
CC(=O)Nc1ccccc1C,inactive,inactive,inactive,inactive,,inactive,inactive,inactive,,inactive,inactive,,inactive,inactive,inactive,inactive,inactive,,inactive,inactive
CC1CCC2CC1C2(C)C (configuration not stated),inactive,inactive,inactive,,inactive,inactive,inactive,inactive,inactive,,inactive,,inactive,inactive,inactive,inactive,inactive,inactive,inactive,inactive
Cc1cc(C2(c3cc(C)c(O)cc3C)OS(=O)(=O)c3ccccc32)c(C)cc1O,inactive,inactive,inactive,inactive,,,inactive,inactive,inactive,inactive,inactive,inactive,inactive,inactive,inactive,inactive,,inactive,inactive,inactive
CCOC(=O)C(C)C(C)=O (configuration not stated),inactive,inactive,,inactive,inactive,inactive,inactive,inactive,inactive,inactive,inactive,inactive,inactive,inactive,inactive,inactive,inactive,,inactive,inactive
CC1(N)CCC(C(C)(C)N)CC1 (configuration not stated),inactive,inactive,inactive,,inactive,inactive,inactive,inactive,inactive,inactive,inactive,inactive,inactive,inactive,inactive,inactive,inactive,,inactive,inactive
FC(F)(F)c1cccc(Cl)c1,inactive,inactive,inactive,,inactive,inactive,inactive,inactive,inactive,inactive,inactive,,inactive,inactive,,inactive,inactive,inactive,inactive,inactive
Cc1cc(C(=O)O)ccc1[N+](=O)[O-],inactive,inactive,inactive,,inactive,inactive,inactive,inactive,inactive,inactive,inactive,,inactive,inactive,inactive,inactive,inactive,inactive,inactive,inactive
CC(C)c1ccccc1,inactive,inactive,inactive,,inactive,inactive,inactive,inactive,inactive,inactive,inactive,inactive,inactive,,inactive,inactive,,inactive,inactive,inactive

SMILES,outcome [1],outcome [2],outcome [3],outcome [4],outcome [5],Potency [6],Potency [7],Potency [8],Potency [9],Potency [10],outcome [11],Potency [12],Potency [13],Potency [14],Potency [15],Potency [16],Potency [17],Potency [18],Potency [19],Potency [20]
Cc1cc(C)cc([N+](=O)[O-])c1,inactive,inactive,inactive,,inactive,inactive,inactive,inactive,inactive,inactive,inactive,,inactive,inactive,inactive,inactive,inactive,inactive,inactive,inactive
CCOCC(=O)O,inactive,inactive,,inactive,inactive,inactive,inactive,inactive,inactive,inactive,inactive,inactive,inactive,inactive,inactive,inactive,inactive,inactive,inactive,inactive
CC(C)Cc1nccs1,inactive,inactive,inactive,,inactive,,inactive,inactive,inactive,inactive,inactive,inactive,inactive,inactive,inactive,inactive,,inactive,inactive,inactive
O=CNc1ccccc1,inactive,inactive,inactive,inactive,,inactive,inactive,inactive,,inactive,inactive,inactive,inactive,inactive,inactive,inactive,inactive,inactive,inactive,inactive
CC(=O)CCc1ccccc1,inactive,inactive,inactive,,inactive,inactive,inactive,inactive,inactive,inactive,inactive,inactive,inactive,inactive,inactive,inactive,inactive,inactive,inactive,
CCC1CO1 (configuration not stated),inactive,inactive,inactive,inactive,,inactive,inactive,inactive,,inactive,inactive,inactive,inactive,inactive,inactive,inactive,inactive,inactive,inactive,inactive
CC/C(C)=N/O,inactive,inactive,inactive,,inactive,inactive,inactive,inactive,inactive,inactive,,inactive,inactive,inactive,inactive,inactive,inactive,inactive,inactive,inactive
Cc1ccc([N+](=O)[O-])c(N)c1,inactive,inactive,,inactive,inactive,inactive,inactive,inactive,inactive,inactive,inactive,inactive,inactive,inactive,,inactive,inactive,inactive,inactive,inactive
CCOc1cc(OCC)c(C(C)=O)cc1OCC,inactive,inactive,inactive,inactive,,inactive,inactive,inactive,,inactive,inactive,inactive,inactive,inactive,,inactive,inactive,,inactive,inactive
NC=O,inactive,inactive,inactive,,inactive,,inactive,inactive,inactive,inactive,inactive,inactive,inactive,inactive,inactive,inactive,inactive,inactive,inactive,inactive
Cc1cc(C)c(N)cc1C,inactive,inactive,inactive,,inactive,inactive,inactive,inactive,inactive,inactive,inactive,inactive,inactive,inactive,,inactive,inactive,inactive,inactive,inactive
CO[Si](CCCNCCC[Si](OC)(OC)OC)(OC)OC,inactive,inactive,inactive,inactive,,,inactive,inactive,inactive,inactive,inactive,inactive,inactive,inactive,inactive,inactive,inactive,,inactive,inactive
C/C=C(/C)C#N,inactive,inactive,,inactive,inactive,inactive,inactive,inactive,inactive,inactive,inactive,inactive,inactive,inactive,inactive,inactive,inactive,inactive,inactive,inactive
Cc1ccc(C(=O)O)cc1,inactive,inactive,inactive,,inactive,,inactive,inactive,inactive,inactive,inactive,inactive,inactive,inactive,inactive,inactive,inactive,inactive,inactive,inactive
CCCCCCCCCCCCC1CO1 (configuration not stated),inactive,inactive,inactive,,inactive,inactive,inactive,inactive,inactive,inactive,,inactive,inactive,inactive,inactive,inactive,,inactive,inactive,
CCCCN(CCO)CCCC,inactive,inactive,inactive,,inactive,inactive,inactive,inactive,,inactive,inactive,,inactive,inactive,inactive,inactive,inactive,inactive,inactive,inactive
CC(=O)c1ccccn1,inactive,inactive,,inactive,inactive,inactive,inactive,inactive,inactive,inactive,inactive,inactive,inactive,inactive,inactive,inactive,inactive,inactive,inactive,inactive

# From PubChem BioAssay (NCATS)
